Data reported in PubChem BioAssay (Tox21).
Results filed as inconclusive are left out. Active and inactive are the calls of the source. Unless noted, calls follow the shape of the dose curve; as a rule, active = well fitted curve in the direction sought with a large enough effect in the repeat runs; inconclusive = weak or mixed curves; inactive = no such curve, though single readings can be large; an effect the other way counts as inactive or inconclusive.

Tests used:
[1] = target: Estrogen receptor (Homo sapiens) (UniProt P03372); assay: qHTS assay to identify small molecule antagonists of the estrogen receptor alpha (ER-alpha) signaling pathway using the BG1 cell line in the presence of 0.1 nM 17-beta-estradiol (AID 1259244); also: nearly all actives have a fitted effect of over 50% in size; also: potency is read from the fitted curve at half-maximal effect
Estrogen receptor (Homo sapiens), sequence (P03372 whole entry, looked up): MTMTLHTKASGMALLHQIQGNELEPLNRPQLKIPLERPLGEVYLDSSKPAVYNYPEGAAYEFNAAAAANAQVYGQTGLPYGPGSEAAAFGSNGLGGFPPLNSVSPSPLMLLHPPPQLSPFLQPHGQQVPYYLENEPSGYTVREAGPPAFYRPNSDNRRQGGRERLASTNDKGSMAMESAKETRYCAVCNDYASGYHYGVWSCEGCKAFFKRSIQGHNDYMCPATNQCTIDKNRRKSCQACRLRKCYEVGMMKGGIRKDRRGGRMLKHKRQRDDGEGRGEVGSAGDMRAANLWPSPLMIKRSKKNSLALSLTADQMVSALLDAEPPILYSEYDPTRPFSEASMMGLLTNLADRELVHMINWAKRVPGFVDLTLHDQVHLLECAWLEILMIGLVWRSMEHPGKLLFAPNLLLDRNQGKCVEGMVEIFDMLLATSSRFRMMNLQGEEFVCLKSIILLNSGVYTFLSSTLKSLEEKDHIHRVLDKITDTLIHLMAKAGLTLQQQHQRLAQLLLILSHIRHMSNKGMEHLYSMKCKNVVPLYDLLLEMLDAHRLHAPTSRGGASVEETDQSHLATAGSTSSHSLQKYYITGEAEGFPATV
In short: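 Antagonist mode: compounds in DMSO are pinned onto VM7Luc4E2 reporter cells, 0.1 nM final 17beta-estradiol is added, and after 22 h at 37C luciferase luminescence is measured with ONE-Glo.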

[2] = qHTS assay to identify small molecule HDAC inhibitors (AID 1259364); also: potency is read from the fitted curve at half-maximal effect;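 also: wild-type HCT-116 cells with endogenous class I/II HDAC activity; nearly all actives have a fitted effect of over 45% in size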
In short: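 Cells (HCT-116, wild type) are seeded at 1,500 per well, incubated overnight, treated with compound in DMSO for 2 hr, then developed with HDAC-Glo I/II reagent for 30 min at room temperature.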

[3] = qHTS assay to identify small molecule HDAC inhibitors - cell viability counter screen (AID 1259365); also: series mostly up to about 92 µM; nearly all actives have a fitted effect of over 50% in size
In short: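 Cytotoxicity was gauged in wild-type HCT-116 cells after a brief 2hr treatment with DMSO-dissolved compounds at 37C and 5% CO2, using CellTiter-Glo luminescence developed for 30min at room temperature.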

[4] = qHTS assay to identify small molecule agonists of the sonic hedgehog signaling (Shh) pathway - cell viability counter screen (AID 1259366); also: nearly all actives have a fitted effect of over 50% in size; also: potency is read from the fitted curve at half-maximal effect
In short: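 Stable Gli1-Luc NIH/3T3 clone, 2,000 cells/well. Compound exposure 24hr at 37C. Read-out: CellTiter-Fluor fluorescence.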

[5] = qHTS assay to identify small molecule antagonists of the sonic hedgehog signaling (Shh) pathway - cell viability counter screen (AID 1259367); also: nearly all actives have a fitted effect of over 55% in size
In short: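 Tox21 library chemicals were tested on a Gli1-Luc NIH/3T3 clone (2,000 cells/well) stimulated by conditioned medium; viability was quantified as fluorescence from CellTiter-Fluor reagent added at 23 hr.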

[6] = qHTS assay to identify small molecule agonists of the sonic hedgehog signaling (Shh) pathway (AID 1259368; calls by dose curve;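 also: NIH/3T3-derived 3T3Gli1-Luc cells carrying a stable Gli1-driven firefly luciferase reporter; series mostly up to about 92 µM; nearly all actives have a fitted effect of over 15% in size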)
In short: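 Cells of a mouse NIH/3T3 clone stably expressing luciferase under the Gli1 transcriptional response element are exposed to test chemicals for 24 hr at 37 C. Pathway activation is detected as a rise in luminescence.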

[7] = qHTS assay to identify small molecule agonists of the androgen receptor (AR) signaling pathway in the presence of an antagonist - cell viability counter screen (AID 1259379); also: nearly all actives have a fitted effect of over 25% in size; also: potency is read from the fitted curve at half-maximal effect
In short: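 Cytotoxicity is assessed by CellTiter-Fluor in MDA-kb2 cells carrying an MMTV-driven luciferase reporter. Cells receive 3.0uM nilutamide plus compounds at 15 concentrations and incubate 16 hr at 37C without CO2 before fluorescence reading.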

[8] = qHTS assay to identify small molecule antagonists of the estrogen receptor beta (ER-beta) signaling pathway - cell viability counter screen (AID 1259382); also: series mostly up to about 92 µM; nearly all actives have a fitted effect of over 55% in size
In short: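 Cytotoxicity counter screen multiplexed with the beta-lactamase antagonist assay: GripTite HEK293T ER-beta-bla cells were treated 16 hr with test chemicals in the presence of 1nM 17-beta-estradiol, and viability was measured by CellTiter-Glo.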

[9] = target: Estrogen receptor (Homo sapiens) (UniProt P03372); assay: qHTS assay to identify small molecule agonists of the estrogen receptor alpha (ER-alpha) signaling pathway in the presence of an antagonist (AID 1259383; calls by dose curve; also: top concentration of the series differs between compounds; nearly all actives have a fitted effect of over 15% in size)
In short: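 Agonist-mode confirmation in the presence of the ER antagonist ICI-182,780 at 10.0nM final. Breast-derived VM7Luc4E2 reporter cells were exposed to compounds for 22hr, and ERE-driven luciferase was quantified by luminescence.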

[10] = qHTS assay to identify small molecule agonists or antagonists of the thyroid stimulating hormone receptor (TSHR) signaling pathway - wild type cell line counter screen (AID 1259384; calls by dose curve)
In short: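 Wild-type Hek293 cells, 800/well, 18 h at 37C, then compound with Ro20-1724 for 30 min RT. cAMP by HTRF (cAMP-d2/anti-cAMP cryptate), 1 h RT, fluorescence read. 15 concentrations, triplicates.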

[11] = target: Thyrotropin receptor (Homo sapiens) (UniProt P16473); assay: qHTS assay to identify small molecule antagonists of the thyroid stimulating hormone receptor (TSHR) signaling pathway (AID 1259385; calls by dose curve; also: nearly all actives have a fitted effect of over 20% in size; also: potency is read from the fitted curve at half-maximal effect)
Thyrotropin receptor (Homo sapiens), sequence (P16473 whole entry, looked up): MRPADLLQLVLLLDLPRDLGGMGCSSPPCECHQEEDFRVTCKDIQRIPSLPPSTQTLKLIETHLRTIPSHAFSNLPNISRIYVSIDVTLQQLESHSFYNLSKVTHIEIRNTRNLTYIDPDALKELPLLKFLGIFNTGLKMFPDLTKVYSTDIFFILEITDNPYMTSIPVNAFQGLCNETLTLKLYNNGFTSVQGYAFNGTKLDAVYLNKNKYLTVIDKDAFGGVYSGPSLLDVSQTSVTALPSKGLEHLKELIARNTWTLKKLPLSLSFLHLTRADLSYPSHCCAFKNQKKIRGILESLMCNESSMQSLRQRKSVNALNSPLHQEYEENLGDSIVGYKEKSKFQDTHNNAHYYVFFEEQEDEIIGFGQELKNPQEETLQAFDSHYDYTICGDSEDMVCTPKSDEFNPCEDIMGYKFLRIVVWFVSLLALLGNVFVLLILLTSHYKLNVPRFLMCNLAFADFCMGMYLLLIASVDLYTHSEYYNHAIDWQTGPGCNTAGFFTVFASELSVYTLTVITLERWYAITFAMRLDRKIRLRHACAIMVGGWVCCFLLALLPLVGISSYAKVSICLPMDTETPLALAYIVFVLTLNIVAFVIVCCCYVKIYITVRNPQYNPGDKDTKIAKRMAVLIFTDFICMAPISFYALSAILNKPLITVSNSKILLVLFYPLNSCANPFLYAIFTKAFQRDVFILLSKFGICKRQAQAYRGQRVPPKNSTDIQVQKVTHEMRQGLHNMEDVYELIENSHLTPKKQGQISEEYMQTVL
In short: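 TSHR-HEK293 cells (800/well) plated 18 h, then compounds with Ro20-1724 and TSH at 1.5 ng/mL final, 30 min at room temperature. cAMP quantified by HTRF (cAMP-d2/anti-cAMP-cryptate, 1 h); 15 concentrations in triplicate.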

[12] = target: Progesterone receptor (Homo sapiens) (UniProt P06401); assay: qHTS assay to identify small molecule agonists of the progesterone receptor (PR) signaling pathway (AID 1346784; calls by dose curve; also: nearly all actives have a fitted effect of over 30% in size)
Progesterone receptor (Homo sapiens), sequence (P06401 whole entry, looked up): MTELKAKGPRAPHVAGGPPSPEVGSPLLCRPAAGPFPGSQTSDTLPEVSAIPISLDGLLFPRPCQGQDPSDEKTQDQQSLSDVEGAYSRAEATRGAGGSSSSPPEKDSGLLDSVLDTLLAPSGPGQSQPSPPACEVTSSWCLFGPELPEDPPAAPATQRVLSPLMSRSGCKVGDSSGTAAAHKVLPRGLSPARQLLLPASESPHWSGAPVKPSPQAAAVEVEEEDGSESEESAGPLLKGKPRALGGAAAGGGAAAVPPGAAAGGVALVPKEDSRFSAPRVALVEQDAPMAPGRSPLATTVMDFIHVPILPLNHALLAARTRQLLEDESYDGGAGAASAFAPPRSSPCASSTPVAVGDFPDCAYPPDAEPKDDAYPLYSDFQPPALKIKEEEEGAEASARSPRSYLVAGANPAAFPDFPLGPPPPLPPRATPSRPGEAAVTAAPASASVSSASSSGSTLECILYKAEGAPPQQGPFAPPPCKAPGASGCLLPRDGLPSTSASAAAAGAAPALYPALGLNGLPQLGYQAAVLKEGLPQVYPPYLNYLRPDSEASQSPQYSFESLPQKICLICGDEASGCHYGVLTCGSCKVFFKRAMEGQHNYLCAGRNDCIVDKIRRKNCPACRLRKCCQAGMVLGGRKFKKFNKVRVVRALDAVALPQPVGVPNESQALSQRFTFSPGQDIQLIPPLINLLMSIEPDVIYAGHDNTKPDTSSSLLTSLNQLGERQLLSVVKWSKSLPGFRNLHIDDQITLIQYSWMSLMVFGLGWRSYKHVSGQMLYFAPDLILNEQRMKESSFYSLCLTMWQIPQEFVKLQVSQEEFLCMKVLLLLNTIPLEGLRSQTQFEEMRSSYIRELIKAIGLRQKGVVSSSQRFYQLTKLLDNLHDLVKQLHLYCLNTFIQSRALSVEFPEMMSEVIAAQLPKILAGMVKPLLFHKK
In short: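 The screen uses PR-UAS-bla HEK 293T cells in charcoal-stripped serum (2%). Compounds are applied for 16 hr at 37C after a 6 hr pre-incubation, and reporter activity is detected with a FRET beta-lactamase substrate after 2 hr at room temperature.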

[13] = qHTS assay to identify small molecule antagonists of the sonic hedgehog signaling (Shh) pathway (AID 1259369; calls by dose curve; also: potency is read from the fitted curve at half-maximal effect; nearly all actives have a fitted effect of over 45% in size)
In short: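 Cells are plated and held 4hr at 37 C, compounds (DMSO) are pinned in, conditioned medium is added to stimulate the pathway, and after 24hr luciferase reagent is added for 30min before luminescence is read.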

[14] = target: Estrogen receptor beta (Homo sapiens) (UniProt Q92731); assay: qHTS assay to identify small molecule agonists of the estrogen receptor beta (ER-beta) signaling pathway (AID 1259377; active = well fitted activation curve with a large enough effect in the signal ratio in the repeat runs, not every such curve was filed as active; the % refers to the signal ratio)
Estrogen receptor beta (Homo sapiens), sequence (Q92731 whole entry, looked up): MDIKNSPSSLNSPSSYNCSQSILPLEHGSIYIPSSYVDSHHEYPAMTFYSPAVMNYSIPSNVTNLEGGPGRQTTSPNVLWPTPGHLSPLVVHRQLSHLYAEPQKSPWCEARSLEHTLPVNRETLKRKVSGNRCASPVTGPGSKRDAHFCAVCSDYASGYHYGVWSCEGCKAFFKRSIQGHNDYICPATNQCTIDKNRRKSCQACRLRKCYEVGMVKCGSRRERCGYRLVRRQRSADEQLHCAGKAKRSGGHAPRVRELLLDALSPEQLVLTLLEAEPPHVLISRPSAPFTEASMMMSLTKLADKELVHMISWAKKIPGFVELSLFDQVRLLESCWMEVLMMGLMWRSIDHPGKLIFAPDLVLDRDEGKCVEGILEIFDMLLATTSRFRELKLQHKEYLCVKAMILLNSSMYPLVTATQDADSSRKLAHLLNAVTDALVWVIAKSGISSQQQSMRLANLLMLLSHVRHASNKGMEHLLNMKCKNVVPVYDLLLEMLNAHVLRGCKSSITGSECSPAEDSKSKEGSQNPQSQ
In short: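 Measured by fluorescence intensity from a B/G FRET beta-lactamase substrate (2 h, room temperature) in ER-beta-UAS-bla HEK293T cells treated with DMSO-dissolved compounds for 16 hr at 37C and 5% CO2.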

[15] = target: Estrogen receptor beta (Homo sapiens) (UniProt Q92731); assay: qHTS assay to identify small molecule antagonists of the estrogen receptor beta (ER-beta) signaling pathway (AID 1259378; active = well fitted inhibition curve with a large enough effect in the signal ratio in the repeat runs, not every such curve was filed as active; the % refers to the signal ratio; also: potency is read from the fitted curve at half-maximal effect)
In short: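 ER-beta-UAS-bla HEK293T cells in 2% charcoal-stripped FBS medium treated with compound plus 1nM final 17-beta-estradiol for 16 hr at 37C. Beta-lactamase reporter read by FRET substrate fluorescence after 2 hours at room temperature.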

[16] = target: Androgen receptor (Homo sapiens) (UniProt P10275); assay: qHTS assay to identify small molecule agonists of the androgen receptor (AR) signaling pathway in the presence of an antagonist (AID 1259381; calls by dose curve; also: nearly all actives have a fitted effect of over 15% in size)
Androgen receptor (Homo sapiens), sequence (P10275 whole entry, looked up): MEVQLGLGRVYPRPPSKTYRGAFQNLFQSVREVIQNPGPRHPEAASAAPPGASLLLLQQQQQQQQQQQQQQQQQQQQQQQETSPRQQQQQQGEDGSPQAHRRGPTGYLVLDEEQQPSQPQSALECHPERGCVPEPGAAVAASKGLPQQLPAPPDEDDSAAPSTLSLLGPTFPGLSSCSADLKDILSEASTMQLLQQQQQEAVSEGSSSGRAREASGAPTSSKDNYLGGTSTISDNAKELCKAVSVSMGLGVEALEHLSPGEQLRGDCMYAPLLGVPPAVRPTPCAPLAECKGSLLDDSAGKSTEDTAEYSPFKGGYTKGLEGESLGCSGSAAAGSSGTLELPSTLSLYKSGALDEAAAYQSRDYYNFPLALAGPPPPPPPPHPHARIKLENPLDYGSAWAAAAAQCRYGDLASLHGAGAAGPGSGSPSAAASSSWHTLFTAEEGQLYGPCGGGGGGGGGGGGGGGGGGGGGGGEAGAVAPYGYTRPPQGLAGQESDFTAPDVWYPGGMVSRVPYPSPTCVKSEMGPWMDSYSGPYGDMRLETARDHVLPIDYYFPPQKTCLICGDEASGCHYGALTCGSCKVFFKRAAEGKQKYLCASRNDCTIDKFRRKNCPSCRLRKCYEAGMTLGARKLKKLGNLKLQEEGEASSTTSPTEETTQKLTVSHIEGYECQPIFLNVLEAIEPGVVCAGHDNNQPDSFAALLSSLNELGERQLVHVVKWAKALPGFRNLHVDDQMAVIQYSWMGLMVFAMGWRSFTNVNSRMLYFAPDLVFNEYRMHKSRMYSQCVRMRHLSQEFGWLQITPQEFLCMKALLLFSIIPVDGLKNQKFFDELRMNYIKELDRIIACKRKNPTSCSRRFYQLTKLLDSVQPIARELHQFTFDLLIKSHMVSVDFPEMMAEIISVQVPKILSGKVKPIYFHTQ
In short: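 Agonist-mode confirmation screen: human MDA-kb2 cells stably expressing luciferase under an MMTV promoter bearing AR and GR response elements, co-treated with 3.0uM nilutamide (final). Luminescence measured after 16hr compound incubation.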

[17] = qHTS assay to identify small molecule agonists of the estrogen receptor beta (ER-beta) signaling pathway - cell viability counter screen (AID 1259380); also: nearly all actives have a fitted effect of over 30% in size
In short: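 Cytotoxicity is measured in parallel with the reporter screen: after 16 hr compound exposure at 37C and a 2 hr LiveBLAzer step, CellTiter-Glo is added to the same ER-beta-UAS-bla HEK293T wells and luminescence read after 30 min.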

[18] = qHTS assay to identify small molecule agonists of the estrogen receptor alpha (ER-alpha) signaling pathway in the presence of an antagonist - cell viability counter screen (AID 1259386);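 also: series mostly up to about 92 µM; cells exposed to compounds for 22 h at 37 °C before the viability read; nearly all actives have a fitted effect of over 30% in size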
In short: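 Cytotoxicity was measured in parallel with the ERE-luciferase agonist screen, in the same wells. The cells were VM7Luc4E2, which endogenously express ER-alpha, and treatment was with compounds plus 10.0nM ICI-182,780 for 22hr.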

[19] = target: Progesterone receptor (Homo sapiens) (UniProt P06401); assay: qHTS assay to identify small molecule antagonists of the progesterone receptor (PR) signaling pathway (AID 1346795; active = well fitted inhibition curve with a large enough effect in the signal ratio in the repeat runs, not every such curve was filed as active; the % refers to the signal ratio)
In short: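 After 6 hr plating at 37C in 2% stripped-serum medium, PR-UAS-bla HEK293T cells got compounds, then 1 nM R5020. Sixteen hours later, LiveBLAzer substrate was applied for 2 hr at room temperature and fluorescence was recorded.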

Measured: Potency

Oc1ccc2c(c1)OCO2
not listed: [13] | [14] | [15] | [16] | [17] | [18] | [19]
inactive: all other assays above

CC(C)(C)c1cc(O)c(C(C)(C)C)cc1O
active: [1] 43.3 µM | [4] 61.1 µM | [13] 30.6 µM | [15] 30.6 µM | [7] 54.5 µM | [11] 61.1 µM
not listed: [5] | [10] | [17] | [18] | [19]
inactive: all other assays above

CCOc1ccc2[nH]cc(C(=O)NCc3ccccc3)c(=O)c2n1
active: [1] 54.5 µM
not listed: [5] | [13] | [14] | [15] | [16]
inactive: all other assays above

C=C(C)C(=O)OCCOc1ccccc1
active: [2] 27.3 µM | [13] 43.3 µM
not listed: [4] | [5] | [10] | [14]
inactive: all other assays above
